Results published in PubChem BioAssay (Tox21).
Inconclusive results are not listed. A number with no mark means an inactive call. Calls of active or inactive are those of the source. Unless noted, calls come from the whole dose curve; as a rule, active = well fitted activation curve with a large enough effect in the repeat runs; inconclusive = weak or mixed curves; inactive = no such curve, though single readings can be large or run the other way.
% is set by controls: 0 for no effect and ±100 for the full control effect; potency is the fitted concentration of half-maximal effect.
Note: nearly all actives have a fitted effect of over 15% in size.

Assay: qHTS assay for small molecule agonists of the p53 signaling pathway (AID 651631; calls by dose curve)
Settings: HCT-116 p53RE-bla reporter, beta-lactamase FRET ratio, 16 h; series mostly up to 73.3 µM; activation: at the top concentration
Procedure, shortened: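 HCT-116 cells carrying a beta-lactamase reporter under p53 response elements were dosed with compound for 16 h at 37 °C. LiveBLAzer B/G FRET substrate was then added for 2 h at room temperature, and fluorescence intensity was read to detect pathway agonism.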
For `CC(=O)c1ccc2c(c1)N(CCCN(C)C)c1ccccc1S2`, the “activation” value was -4.11% [at 34.7 µM]. For `O=C1c2ccccc2S(=O)(=O)N1CCCCN1CCN(c2ncccn2)CC1`, the “activation” value was -2.23%. For `CN(C)c1ccc(C(c2ccccc2)c2ccc(N(C)C)cc2)cc1`, the “activation” value was 6.97%. For `Cc1oc2c(NC(=O)c3c(Cl)cccc3Cl)cccc2c1C(C)(C)O`, the “activation” value was -4.92%. For `O=S(c1cc(Cl)cc(Cl)c1O)c1cc(Cl)cc(Cl)c1O`, the Potency was 8.41 µM (active). In the case of `C=CC1CC2C=CC1C2` (centres undefined), the “activation” value is reported as -2.59%. For `ClCCOCCOCCCl`, the “activation” value was 3.42%. For `OCc1cc(C(O)CNCCCCCCOCCCCc2ccccc2)ccc1O` (centres undefined), the “activation” value was 6.35%. For `CC(C)OC(=O)C(C)N(C(=O)c1ccccc1)c1ccc(F)c(Cl)c1` (centres undefined), the “activation” value was -1.03%. For `Nc1cccc([N+](=O)[O-])c1`, the “activation” value was -3.06%. With `CC1(c2ccccc2)OC(C(=O)O)=CC1=O` (centres undefined) the “activation” value was 2.11%. With `O=C(NCCO[N+](=O)[O-])c1cccnc1` the “activation” value was -4.35%. In the case of `O=CC1CC=CCC1` (centres undefined), the “activation” value is reported as 1.03%. In the case of `CCCCCC[C@@H](O)C/C=C\CCCCCCCC(=O)OC`, the “activation” value is reported as -2.17% [at 95.1 µM]. With `CCCCC(CC)COC(=O)CCCCCCCCC(=O)OCC(CC)CCCC` (centres undefined) the “activation” value was -2.96%. For `O=C(O)c1ccco1`, the “activation” value was 2.25%. For `C=CCOC(=O)CCC1CCCCC1`, the “activation” value was 1.57%. `O=C(O)CNCC(=O)O` gave an activation of -5.9% [at 8.3 µM]. In the case of `CNCCCN1c2ccccc2CCc2ccccc21`, the “activation” value is reported as 4.99% [at 34.7 µM]. For `CC(=O)NO`, the “activation” value was -2.24%. In the case of `Nc1ccccc1S(=O)(=O)c1ccccc1`, the “activation” value is reported as 3.99%. For `NCc1ccccc1Sc1ccccc1CO`, the “activation” value was 4.63%. With `CCOCC(O)COc1ccc(NC(=O)CC[S+](C)C)cc1` (centres undefined) the “activation” value was 2.31%. In the case of `NCC(=O)CCC(=O)O`, the “activation” value is reported as 1.36%. For `C[N+](C)(C)CCOC(=O)CCC(=O)OCC[N+](C)(C)C`, the “activation” value was -5.64%. For `NC(=O)C(c1ccccc1)(c1ccccc1)[C@@H]1CCN(CCc2ccc3c(c2)CCO3)C1`, the “activation” value was -4.78%. With `C=C(C)C(=O)OCCOCC` the “activation” value was -5.92% [at 95.1 µM]. For `Cn1c(=O)cc(Oc2ccc(F)cc2F)c2cnc(NCC(C)(C)O)nc21`, the “activation” value was -4.41%. In the case of `C/C(=C(\CCOP(=O)(O)O)SC(=O)c1ccccc1)N(C=O)Cc1cnc(C)nc1N`, the “activation” value is reported as -2.44% [at 34.7 µM]. For `c1ccc(C(O[C@H]2CCCN(CCc3ccc4c(c3)OCO4)C2)c2ccccc2)cc1`, the “activation” value was 3.42%. With `COc1ccc(C(=O)N2CCN(CC(=O)N3CCOCC3)CC2)cc1` the “activation” value was -2.34%. For `C/C=C/C(=O)CC`, the activation was -0.927% [at 18 µM]. In the case of `COc1ccc(S(=O)(=O)N2C(=O)[C@@](c3ccccc3OC)(N3C[C@H](O)C[C@H]3C(=O)N(C)C)c3cc(Cl)ccc32)c(OC)c1`, the “activation” value is reported as -3.47%. For `C#CCN(C)CCCOc1ccc(Cl)cc1Cl`, the “activation” value was -2.18%. In the case of `CCCCC(CC)COC(=O)COc1ccc(Cl)cc1Cl` (centres undefined), the “activation” value is reported as -3.98% [at 95.1 µM]. With `CC(=O)OC[C@H]1O[C@@H](n2ncc(=O)[nH]c2=O)[C@H](OC(C)=O)[C@@H]1OC(C)=O` the Potency was 1.88 µM (active). With `COc1cc(C(=O)OCCCN2CCCN(CCCOC(=O)c3cc(OC)c(OC)c(OC)c3)CC2)cc(OC)c1OC` the “activation” value was 3.56%.

Assay: qHTS assay for small molecules that induce genotoxicity in human embryonic kidney cells expressing luciferase-tagged ATAD5 (AID 651632)
Settings: HEK293T ATAD5-luciferase induction, 16 h; series mostly up to 83.3 µM; activation: at the top concentration
Procedure, shortened: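 ATAD5-luc HEK293T, 2,000 cells/well; cpd or DMSO pin-transferred; 16 hr, 37C/5% CO2; Amplite 30 min RT; luminescence.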
For `CC(=O)c1ccc2c(c1)N(CCCN(C)C)c1ccccc1S2`, the “activation” value was -1.36% [at 39.1 µM]. With `O=C1c2ccccc2S(=O)(=O)N1CCCCN1CCN(c2ncccn2)CC1` the “activation” value was -1.6%. In the case of `CN(C)c1ccc(C(c2ccccc2)c2ccc(N(C)C)cc2)cc1`, the “activation” value is reported as -7.53%. With `Cc1oc2c(NC(=O)c3c(Cl)cccc3Cl)cccc2c1C(C)(C)O` the “activation” value was -8.52%. With `O=S(c1cc(Cl)cc(Cl)c1O)c1cc(Cl)cc(Cl)c1O` the “activation” value was -3.69%. For `C=CC1CC2C=CC1C2` (centres undefined), the “activation” value was -0.611%. For `ClCCOCCOCCCl`, the “activation” value was -2.31%. With `OCc1cc(C(O)CNCCCCCCOCCCCc2ccccc2)ccc1O` (centres undefined) the Potency was “inactive”. For `CC(C)OC(=O)C(C)N(C(=O)c1ccccc1)c1ccc(F)c(Cl)c1` (centres undefined), the “activation” value was -8.6%. With `Nc1cccc([N+](=O)[O-])c1` the “activation” value was 3.13%. For `CC1(c2ccccc2)OC(C(=O)O)=CC1=O` (centres undefined), the “activation” value was 0.584%. In the case of `O=C(NCCO[N+](=O)[O-])c1cccnc1`, the “activation” value is reported as -2.62%. With `O=CC1CC=CCC1` (centres undefined) the “activation” value was 1.02%. In the case of `CCCCCC[C@@H](O)C/C=C\CCCCCCCC(=O)OC`, the “activation” value is reported as 2.3% [at 95.3 µM]. In the case of `CCCCC(CC)COC(=O)CCCCCCCCC(=O)OCC(CC)CCCC` (centres undefined), the “activation” value is reported as 1.09%. In the case of `O=C(O)c1ccco1`, the “activation” value is reported as 0.679%. For `C=CCOC(=O)CCC1CCCCC1`, the “activation” value was -0.908%. Work on `O=C(O)CNCC(=O)O` yielded an activation of 0.678% [at 8.08 µM]. With `CNCCCN1c2ccccc2CCc2ccccc21` the “activation” value was -5.47% [at 39.1 µM]. With `CC(=O)NO` the “activation” value was -2.41%. With `Nc1ccccc1S(=O)(=O)c1ccccc1` the “activation” value was -6.02%. With `NCc1ccccc1Sc1ccccc1CO` the “activation” value was -4.33%. With `CCOCC(O)COc1ccc(NC(=O)CC[S+](C)C)cc1` (centres undefined) the “activation” value was 1.54%. In the case of `NCC(=O)CCC(=O)O`, the “activation” value is reported as 0.986%. In the case of `C[N+](C)(C)CCOC(=O)CCC(=O)OCC[N+](C)(C)C`, the “activation” value is reported as -3.37%. For `NC(=O)C(c1ccccc1)(c1ccccc1)[C@@H]1CCN(CCc2ccc3c(c2)CCO3)C1`, the “activation” value was -5.09%. For `C=C(C)C(=O)OCCOCC`, the “activation” value was 1.82% [at 95.3 µM]. For `Cn1c(=O)cc(Oc2ccc(F)cc2F)c2cnc(NCC(C)(C)O)nc21`, the “activation” value was -8.88%. For `C/C(=C(\CCOP(=O)(O)O)SC(=O)c1ccccc1)N(C=O)Cc1cnc(C)nc1N`, the “activation” value was 0.153% [at 39.1 µM]. For `c1ccc(C(O[C@H]2CCCN(CCc3ccc4c(c3)OCO4)C2)c2ccccc2)cc1`, the “activation” value was -6.29%. With `COc1ccc(C(=O)N2CCN(CC(=O)N3CCOCC3)CC2)cc1` the “activation” value was 2.19%. In the case of `C/C=C/C(=O)CC`, the activation is reported as 0.488% [at 17.9 µM]. For `COc1ccc(S(=O)(=O)N2C(=O)[C@@](c3ccccc3OC)(N3C[C@H](O)C[C@H]3C(=O)N(C)C)c3cc(Cl)ccc32)c(OC)c1`, the “activation” value was -7.56%. For `C#CCN(C)CCCOc1ccc(Cl)cc1Cl`, the “activation” value was 4.19%. In the case of `CCCCC(CC)COC(=O)COc1ccc(Cl)cc1Cl` (centres undefined), the “activation” value is reported as 1.97% [at 95.3 µM]. For `CC(=O)OC[C@H]1O[C@@H](n2ncc(=O)[nH]c2=O)[C@H](OC(C)=O)[C@@H]1OC(C)=O`, the “activation” value was -7.8%. With `COc1cc(C(=O)OCCCN2CCCN(CCCOC(=O)c3cc(OC)c(OC)c(OC)c3)CC2)cc(OC)c1OC` the Potency was 8.41 µM (active).
